{"source": "PubChem BioAssay (NCATS)", "note": "Results filed as inconclusive are left out. Entries that show only a call come without a potency. Active and inactive are the calls of the source. Calls come from the whole dose curve; as a rule, active = well fitted cell-killing curve with a large enough effect; inconclusive = small, poorly fitted or top-dose-only effect, or effect the other way; inactive = no such curve, though single readings can be large or run the other way. Potency is the fitted concentration of half-maximal effect."}
{"assay": "Quantitative highthroughput screen to assess conditional lethalithy of SEM cells grown in Human Plasma-Like Medium with dialyzed fetal bovine serum (HPLM+ds) (AID 1963882); note: nearly all actives have a fitted effect of over 35% in size", "details": "SEM B-ALL cells in HPLM+ds, CellTiter-Glo viability, 48 h; series mostly up to 45.8 µM", "source_text": "Assay Provider: Jason Cantor Ph.D.\nDepartment of Biochemistry\nUniversity of Wisconsin-Madison, Madison, WI, USA\nChemical screening studies have identified drug sensitivities across hundreds of cancer cell lines but most putative therapeutics fail to translate. Discovery and development of drug candidates in models that more accurately reflect nutrient levels in human blood is a major challenge. Here we performed high-throughput screens in conventional versus Human Plasma-Like Medium (HPLM) to identify compounds that were \"missed\" when screening using the artificial culture condition. Sets of conditional anticancer compounds spanned phases of clinical development and included non-oncology drugs were assessed. […] We also traced conditional phenotypes for several chemotherapeutics to availability of HPLM-specific metabolites and confirmed others for compounds whose reported targets are encoded by nonessential genes. Our findings establish generalizable strategies for exploiting conditional lethality in HPLM to reveal therapeutic candidates and mechanisms of action in cancer cells.\nDescribed herein are the results of each viability screens against three cell lines: NOMO1 (an acute myeloid leukemia cell line); P12-Ichikawa (a T-cell acute lymphoblastic leukemia); and SEM (a B-cell ALL). Each assay was screened using 3 different cell culture media: homemade human plasma-Like medium with 10% dialyzed fetal bovine serum (HPLM+ds); RPMI1640 with 10% untreated FBS and 5mM glucose (RPMI+s); and RPMI1640 with 10% dialyzed fetal bovine serum and 5 mM glucose (RPMI+ds).\nPROTOCOL TABLE (as described by Inglese J, Shamu CE and Guy RK. 2007)\nSEQUENCE No. (e.g., 1, 2, 3, etc.); […] (e.g., Cells, Incubation, Reagent, etc.); VALUE and DESCRIPTION.\n1; Cells; 5 uL; white, solid bottom 1536-well Greiner assay plate.\n2; Compounds; 23 nL; Kalypsis pin tool (Wako USA) equipped with a 1536-well pin head to transfer to the assay plates.\n3; Incubation; 48 hours; 37C incubation.\n4; Reagent; 3 uL; CellTiter Glo (Promega).\n5; Incubation; 5 min, room temperature\n6; Detection; Luminescence, Viewlux PerkinElmer.\nNOTES (numbers refer to Sequence numbers above)\n1. Briefly, 5 ul of cell reagent was dispensed using a Multidrop Combi Dispenser. The NOMO1 and SEM cells were plated at 500 cells/well and the P12-Ichikawa line at 1000 cells/well.\n2. After seeding the cells, 23 nL of MIPE 4.1 library compounds (in DMSO) were added to each plate using a Kalypsys 1536 Pintool dispenser. Bortezomib at final concentration of […] and DMSO were added to each plate as positive and negative controls respectively. For each screen, MIPE 4.1 compounds were added over an eleven-point concentration range […] in 3-fold dilutions.\n3. Each plate was covered with a stainless steel gasketed lid to prevent evaporation and incubated for 48 hour at 37C, 95% relative humidity, and 5% CO2.\n4-5. Three microliter CellTilter-GloTM luminescent substrate mix (Promega) reagent was added to the assay plate and incubated at room temperature for 5 min.\n6. The luminescence signal was measured using a ViewLux (PerkinElmer) multiplate reader with a 2 second exposure time per plate. Data for each compound were normalized as percent viability such that measurements for DMSO and the empty well controls in each plate were defined as 100% and 0%, respectively."}
{"smiles": "O=C1Cc2cc(CCN3CCN(c4nsc5ccccc45)CC3)c(Cl)cc2N1", "Potency": "inactive"}
{"smiles": "CC(C)[C@@H](CS(=O)(=O)C(C)C)N1C(=O)[C@@](C)(CC(=O)O)C[C@H](c2cccc(Cl)c2)[C@H]1c1ccc(Cl)cc1", "Potency": "4170 nM (active)"}
{"smiles": "CNC(=O)c1ccc(-c2cnc3ncc(Cc4ccc5ncccc5c4)n3n2)cc1F", "Potency": "inactive"}
{"smiles": "CC(C)(N)c1ccc(-c2nc3ccccc3nc2-c2ccccc2)cc1", "Potency": "46.9 nM (active)"}
{"smiles": "CN1CC(=O)NC1=NC(=O)Nc1cccc(Cl)c1", "Potency": "inactive"}
{"smiles": "N#CC1(c2ccc(NC(=O)c3cccnc3NCc3ccncc3)cc2)CCCC1", "Potency": "inactive"}
{"smiles": "CN1CCc2c(n(Cc3ccc(C(=O)NO)cc3)c3ccccc23)C1", "Potency": "26400 nM (active)"}
{"smiles": "CN(CC=CC#CC(C)(C)C)Cc1cccc2ccccc12", "Potency": "inactive"}
{"smiles": "NS(=O)(=O)c1ccc(Nc2nc(OCC3CCCCC3)c3[nH]cnc3n2)cc1", "Potency": "469 nM (active)"}
{"smiles": "CCCCCCCCCCCC(CC1OC(=O)C1CCCCCC)OC(=O)C(CC(C)C)NC=O", "note": "(stereo not given)", "Potency": "18700 nM (active)"}
{"smiles": "COc1ccc(C2(C#N)CCC(C(=O)O)CC2)cc1OC1CCCC1", "note": "(stereo not given)", "Potency": "inactive"}
{"smiles": "CC(C)(C)c1cc(C(C)(C)C)c(NC(=O)c2c[nH]c3ccccc3c2=O)cc1O", "Potency": "inactive"}
{"smiles": "COc1cc(C(=O)NS(=O)(=O)c2ccccc2C)ccc1Cc1cn(C)c2ccc(NC(=O)OC3CCCC3)cc12", "Potency": "20900 nM (active)"}
{"smiles": "CN[C@@H]1C[C@H]2O[C@@](C)([C@H]1OC)n1c3ccccc3c3c4c(c5c6ccccc6n2c5c31)C(=O)N[C@H]4O", "Potency": "332 nM (active)"}
{"smiles": "COc1ccc2cc(-c3nc(-c4ccc(S(C)=O)cc4)[nH]c3-c3ccncc3)ccc2c1", "note": "(stereo not given)", "Potency": "inactive"}
{"smiles": "Cc1ccnc(NS(=O)(=O)c2ccc(NC(=O)Nc3ccc(S(=O)(=O)Nc4nccc(C)n4)cc3)cc2)n1", "Potency": "187 nM (active)"}
{"smiles": "O=C1c2c(O)cc(O)cc2O[C@H](c2cc(O)c(O)c(O)c2)[C@H]1O", "Potency": "3720 nM (active)"}
{"smiles": "CCN1C[C@H](C)n2c(c(O)c3c(=O)n(Cc4ccc(F)c(Cl)c4)nc(C(=O)NC)c32)C1=O", "Potency": "inactive"}
{"smiles": "Nc1ccc(C(=O)c2cc3c(ccc4ccccc43)[nH]2)cc1", "Potency": "2960 nM (active)"}
{"smiles": "OC(CCN1CCCCC1)(c1ccccc1)C1CC2C=CC1C2", "note": "(stereo not given)", "Potency": "inactive"}
{"smiles": "NC(=O)c1cccc(-c2cccc(OC(=O)NC3CCCCC3)c2)c1", "Potency": "inactive"}
{"smiles": "Cc1cc(Cl)ccc1OCCCC(=O)NO", "Potency": "9350 nM (active)"}
{"smiles": "O=C1Nc2ccc(Cl)cc2C(C#CC2CC2)(C(F)(F)F)O1", "note": "(stereo not given)", "Potency": "inactive"}
{"smiles": "COc1cc2c(Nc3ccc(Cl)c(Cl)c3F)ncnc2cc1OCC1C[C@@H]2CN(C)C[C@@H]2C1", "note": "(stereo not given in full)", "Potency": "14800 nM (active)"}
{"smiles": "Cc1c(Cn2c(C)nc3c(C(=O)O)cc(N4CCOCC4)cc32)cccc1C(F)(F)F", "Potency": "inactive"}
{"smiles": "CC1=NN(c2ccccc2)C(=O)C1", "Potency": "inactive"}
{"smiles": "Cc1ccc(C(=O)N(CCCN)[C@@H](c2oc3cc(Cl)ccc3c(=O)c2Cc2ccccc2)C(C)C)cc1", "Potency": "inactive"}
{"smiles": "N#CC(c1ccc(Cl)cc1)c1c(Cl)cc(-n2ncc(=O)[nH]c2=O)cc1Cl", "note": "(stereo not given)", "Potency": "inactive"}
{"smiles": "NC(CO)C(=O)NNCc1ccc(O)c(O)c1O", "note": "(stereo not given)", "Potency": "inactive"}
{"smiles": "CN(C)Cc1c(C(=O)NCCOc2ccc(C(=O)NO)cc2)oc2ccccc12", "Potency": "1180 nM (active)"}
{"smiles": "Cc1cnc(NC(=O)Nc2cc(Br)c(C)cc2OC[C@@H]2CNCCO2)cn1", "Potency": "526 nM (active)"}
{"smiles": "COc1c(N2CCNC(C)C2)c(F)cc2c(=O)c(C(=O)O)cn(C3CC3)c12", "note": "(stereo not given)", "Potency": "743 nM (active)"}
{"smiles": "Cn1cc(-c2ccc3nnc(C(F)(F)c4ccc5ncccc5c4)n3n2)cn1", "Potency": "inactive"}
{"smiles": "Cn1c(N2CCCCS2(=O)=O)nc(C(=O)NCc2ccc(F)cc2)c(O)c1=O", "Potency": "inactive"}
{"smiles": "N[C@@H]1CONC1=O", "Potency": "inactive"}
{"smiles": "CCn1cc(-c2ccnc3[nH]c(-c4cccc(CN(C)C)c4)cc23)c(-c2ccc(NC(=O)N(C)C)cc2)n1", "Potency": "74.3 nM (active)"}
{"smiles": "O=C1c2c(O)cccc2[C@@H]([C@@H]2O[C@H](CO)[C@@H](O)[C@H](O)[C@H]2O)c2cc(CO)cc(O)c21", "Potency": "inactive"}
{"smiles": "CN1c2ccccc2C(=O)N2CCc3c([nH]c4ccccc34)C21", "note": "(stereo not given)", "Potency": "inactive"}
{"smiles": "Cc1cc(=O)oc2cc(O)ccc12", "Potency": "inactive"}
{"smiles": "Clc1ccc2c(c1)C(N1CCNCC1)=Nc1ccccc1O2", "Potency": "inactive"}
